Test results taken from PubChem BioAssay (EPA / NIEHS).
Calls of active or inactive are those of the source. The calls were made as follows: active = hit-call score of the fitted dose curve at least 0.9, where 1 is the maximum; inactive = score below 0.9.

How the values were obtained:
Details in all cases: mRNA level, 48 h; actives raise or lower the signal
[1] = read-out: Early growth response protein 1 (EGR1) transcription factor, EGR1 (gene 1958); assay: LTEA_HepaRG_EGR1: Life Technologies and Expression Analysis (LTEA) Assay for Early growth response protein 1 (EGR1) transcription factor using HepaRG (AID 2283490)
In short: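 EGR1 transcript levels quantified by qRT-PCR (Fluidigm arrays) against three housekeeping genes after 48 h chemical exposure of HepaRG cells. Eight-point half-log series topping at 100 uM, 0.5% DMSO vehicle, analyzed for gain or loss.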

[2] = read-out: Ezrin (EZR), EZR (gene 7430); assay: LTEA_HepaRG_EZR: Life Technologies and Expression Analysis (LTEA) Assay for Ezrin (EZR) using HepaRG (AID 2283491)
In short: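 Differentiated human HepaRG cells, 48 h after plating, were exposed in serum-free induction medium for 48 hours to eight half-log concentrations up to 100 uM in 0.5% DMSO. EZR mRNA was measured by TaqMan qRT-PCR, normalized to ACTB, GAPDH and POLR2A, and fitted bidirectionally against DMSO.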

[3] = read-out: Cytochrome P450 3A7 (Homo sapiens) (UniProt P24462); assay: LTEA_HepaRG_CYP3A7: Life Technologies and Expression Analysis (LTEA) Assay for CYP3A7 using HepaRG (AID 2283492)
In short: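 Cells were thawed, plated, cultured 48 h, then treated for a further 48 h with chemicals (eight-point half-log series from 100 uM, 0.5% DMSO). RNA was isolated and CYP3A7 expression quantified by qRT-PCR normalised to ACTB, GAPDH and POLR2A.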

CYP3A5 (gene 1577) = assay: LTEA_HepaRG_CYP3A5: Life Technologies and Expression Analysis (LTEA) Assay for CYP3A5 using HepaRG (AID 2283493)
In short: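 Human HepaRG hepatic cells receive 48 h chemical treatment at eight concentrations (half-log steps from 100 uM) in 0.5% DMSO. Expression of CYP3A5 is quantified by Fluidigm qRT-PCR and normalized to three reference genes.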

[4] = read-out: Fatty Acid-Binding Protein 1 (FABP1), FABP1 (gene 2168); assay: LTEA_HepaRG_FABP1: Life Technologies and Expression Analysis (LTEA) Assay for Fatty Acid-Binding Protein 1 (FABP1) using HepaRG (AID 2283494)
In short: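 FABP1 expression by TaqMan qRT-PCR, normalised to three housekeeping genes, in HepaRG cells after 48 h chemical treatment. Eight-point half-log series topping at 100 uM in 0.5% DMSO, duplicates; gain or loss fitted relative to vehicle.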

[5] = read-out: Glutathione S-Transferase (GSTA2), GSTA2 (gene 2939); assay: LTEA_HepaRG_GSTA2: Life Technologies and Expression Analysis (LTEA) Assay for Glutathione S-Transferase (GSTA2) using HepaRG (AID 2283497)
In short: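 GSTA2 transcript levels came from Fluidigm TaqMan qRT-PCR normalized to three housekeeping genes, fitted in both directions against DMSO. HepaRG cultures received chemicals for 48 h in serum-free induction medium (0.5% DMSO), 8 half-log concentrations up to 100 uM, duplicate.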

[6] = read-out: growth arrest and DNA damage 45 (GADD45G), GADD45G (gene 10912); assay: LTEA_HepaRG_GADD45G: Life Technologies and Expression Analysis (LTEA) Assay for growth arrest and DNA damage 45 (GADD45G) using HepaRG (AID 2283499)
In short: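 Human hepatic HepaRG line treated 48 h with chemicals (eight concentrations, half-log steps from 100 uM); transcript induction or repression of GADD45G scored by qRT-PCR versus DMSO vehicle.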

[7] = read-out: Heat shock 70 kDa protein 1 (HSPA1A), gene 3303; assay: LTEA_HepaRG_HSPA1A: Life Technologies and Expression Analysis (LTEA) Assay for Heat shock 70 kDa protein 1 (HSPA1A) using HepaRG (AID 2283502)
In short: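 Cells were plated and cultured for 48 h, then switched to serum-free induction medium. Chemicals were added at eight half-log concentrations up to 100 uM for 48 h. RNA was then isolated and HSPA1A measured by qRT-PCR with bidirectional curve fitting against DMSO.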

[8] = read-out: Hypoxia-inducible factor 1-alpha (Homo sapiens) (UniProt Q16665); assay: LTEA_HepaRG_HIF1A: Life Technologies and Expression Analysis (LTEA) Assay for Hypoxia-inducible factor 1 (HIF1A) Trancription factor using HepaRG (AID 2283503)
In short: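 HIF1A transcript level read by qRT-PCR (ACTB, GAPDH, POLR2A normalization) after 48 h chemical exposure of HepaRG cultures. Eight half-log concentrations, top 100 uM, 0.5% DMSO vehicle, duplicates; bidirectional curve fit against DMSO baseline.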

[9] = read-out: 3-Hydroxy-3-Methylglutaryl-CoA Synthase 2 (HMGCS2), HMGCS2 (gene 3158); assay: LTEA_HepaRG_HMGCS2: Life Technologies and Expression Analysis (LTEA) Assay for 3-Hydroxy-3-Methylglutaryl-CoA Synthase 2 (HMGCS2) using HepaRG (AID 2283504)
In short: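 Expression of HMGCS2 in human HepaRG liver cells is measured by qRT-PCR 48 h after dosing (highest 100 uM, half-log series, 0.5% DMSO). Values come from bidirectional concentration-response fitting with DMSO as baseline.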

HGF (gene 3082) = assay: LTEA_HepaRG_HGF: Life Technologies and Expression Analysis (LTEA) Assay for Hepatocyte Growth Facto (HGF) using HepaRG (AID 2283505)
In short: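 Gain or loss of HGF mRNA in human HepaRG liver cells after 48 h chemical exposure; eight concentrations up to 100 uM with 0.5% DMSO vehicle, quantified by TaqMan qRT-PCR.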

[10] = read-out: Insulin Like Growth Factor 1 (IGF1), IGF1 (gene 3479); assay: LTEA_HepaRG_IGF1: Life Technologies and Expression Analysis (LTEA) Assay for Insulin Like Growth Factor 1 (IGF1) using HepaRG (AID 2283506)
In short: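 Cells are thawed, plated and cultured 48 h, then exposed in duplicate to chemical (highest 100 uM, half-log steps, 0.5% DMSO) for another 48 h. Total RNA is analysed by Fluidigm qRT-PCR for IGF1 expression relative to vehicle.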

[11] = read-out: Intercellular Adhesion Molecule 1 (ICAM1), ICAM1 (gene 3383); assay: LTEA_HepaRG_ICAM1: Life Technologies and Expression Analysis (LTEA) Assay for Intercellular Adhesion Molecule 1 (ICAM1) using HepaRG (AID 2283507)
In short: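 Gain or loss of transcript in HepaRG hepatic cells is quantified by qRT-PCR after 48 h chemical exposure (up to 100 uM, half-log steps), with DMSO as baseline.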

[12] = read-out: Insulin-like growth factor-binding protein 1 (IGFBP1), IGFBP1 (gene 3484); assay: LTEA_HepaRG_IGFBP1: Life Technologies and Expression Analysis (LTEA) Assay for Insulin-like growth factor-binding protein 1 (IGFBP1) using HepaRG (AID 2283508)
In short: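 mRNA induction or loss was quantified by qRT-PCR after 48 h chemical exposure of human HepaRG cells, with 0.5% DMSO as vehicle and baseline. Concentration-response over eight points up to 100 uM.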

[13] = read-out: Pro-epidermal growth factor (Homo sapiens) (UniProt P01133); assay: LTEA_HepaRG_EGF: Life Technologies and Expression Analysis (LTEA) Assay for Epidermal growth factor (EGF) using HepaRG (AID 2283489)
In short: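 EGF expression changes in human HepaRG cells are scored by bidirectional fitting relative to 0.5% DMSO controls. Chemicals are tested at eight half-log concentrations up to 100 uM for 48 h in serum-free induction medium.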

[14] = read-out: Cytochrome P450 7A1 (Homo sapiens) (UniProt P22680); assay: LTEA_HepaRG_CYP7A1: Life Technologies and Expression Analysis (LTEA) Assay for Cytochrome P450 7A1 (CYP7A1) using HepaRG (AID 2283496)
In short: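 HepaRG, 48 h exposure, 8-pt half-log series from 100 uM, 0.5% DMSO vehicle, duplicates. Readout: TaqMan qRT-PCR mRNA vs three housekeeping genes; bidirectional curve fit against DMSO baseline.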

[15] = read-out: Glutamate-cysteine ligase catalytic (GCLC), GCLC (gene 2729); assay: LTEA_HepaRG_GCLC: Life Technologies and Expression Analysis (LTEA) Assay for Glutamate-cysteine ligase catalytic (GCLC) using HepaRG (AID 2283498)
In short: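 Expression by TaqMan qRT-PCR, normalized to three housekeeping genes (ACTB, GAPDH, POLR2A), with up- or down-regulation fitted against DMSO. HepaRG cells dosed in duplicate for 48 h with 8 half-log concentrations up to 100 uM, vehicle 0.5% DMSO.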

[16] = read-out: Glutamate-cysteine ligase regulatory (GCLM), GCLM (gene 2730); assay: LTEA_HepaRG_GCLM: Life Technologies and Expression Analysis (LTEA) Assay for Glutamate-cysteine ligase regulatory (GCLM) using HepaRG (AID 2283500)
In short: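 Endpoint is GCLM transcript level by qRT-PCR, normalized to three housekeeping genes, after 48 h chemical exposure of human HepaRG cells (0.5% DMSO vehicle, top 100 uM, half-log dilutions). Fitting was bidirectional relative to DMSO.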

[17] = read-out: Glutathione S-transferase M3 (GSTM3), GSTM3 (gene 2947); assay: LTEA_HepaRG_GSTM3: Life Technologies and Expression Analysis (LTEA) Assay for Glutathione S-transferase M3 (GSTM3) using HepaRG (AID 2283501)
In short: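 Changes in GSTM3 expression, an oxidative-stress marker, were scored by bidirectional curve fitting against 0.5% DMSO vehicle. Human HepaRG cultures received chemicals for 48 h in duplicate, highest concentration 100 uM with half-log dilutions.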

Sequence of Cytochrome P450 3A7 (Homo sapiens) (P24462 whole entry, looked up): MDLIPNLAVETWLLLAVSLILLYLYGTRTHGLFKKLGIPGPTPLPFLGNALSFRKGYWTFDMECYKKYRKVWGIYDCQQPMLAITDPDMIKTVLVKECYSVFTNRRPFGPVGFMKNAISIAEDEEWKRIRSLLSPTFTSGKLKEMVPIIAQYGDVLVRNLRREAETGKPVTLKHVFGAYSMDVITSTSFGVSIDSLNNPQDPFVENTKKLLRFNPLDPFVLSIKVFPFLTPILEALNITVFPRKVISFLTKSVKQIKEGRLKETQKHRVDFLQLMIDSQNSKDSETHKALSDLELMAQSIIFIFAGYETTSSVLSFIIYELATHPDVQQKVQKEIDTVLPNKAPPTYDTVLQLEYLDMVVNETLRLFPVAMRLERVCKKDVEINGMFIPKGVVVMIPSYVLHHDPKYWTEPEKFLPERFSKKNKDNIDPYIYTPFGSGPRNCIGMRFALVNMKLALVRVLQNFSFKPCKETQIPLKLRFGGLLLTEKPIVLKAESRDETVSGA
Sequence of Hypoxia-inducible factor 1-alpha (Homo sapiens) (Q16665 whole entry, looked up): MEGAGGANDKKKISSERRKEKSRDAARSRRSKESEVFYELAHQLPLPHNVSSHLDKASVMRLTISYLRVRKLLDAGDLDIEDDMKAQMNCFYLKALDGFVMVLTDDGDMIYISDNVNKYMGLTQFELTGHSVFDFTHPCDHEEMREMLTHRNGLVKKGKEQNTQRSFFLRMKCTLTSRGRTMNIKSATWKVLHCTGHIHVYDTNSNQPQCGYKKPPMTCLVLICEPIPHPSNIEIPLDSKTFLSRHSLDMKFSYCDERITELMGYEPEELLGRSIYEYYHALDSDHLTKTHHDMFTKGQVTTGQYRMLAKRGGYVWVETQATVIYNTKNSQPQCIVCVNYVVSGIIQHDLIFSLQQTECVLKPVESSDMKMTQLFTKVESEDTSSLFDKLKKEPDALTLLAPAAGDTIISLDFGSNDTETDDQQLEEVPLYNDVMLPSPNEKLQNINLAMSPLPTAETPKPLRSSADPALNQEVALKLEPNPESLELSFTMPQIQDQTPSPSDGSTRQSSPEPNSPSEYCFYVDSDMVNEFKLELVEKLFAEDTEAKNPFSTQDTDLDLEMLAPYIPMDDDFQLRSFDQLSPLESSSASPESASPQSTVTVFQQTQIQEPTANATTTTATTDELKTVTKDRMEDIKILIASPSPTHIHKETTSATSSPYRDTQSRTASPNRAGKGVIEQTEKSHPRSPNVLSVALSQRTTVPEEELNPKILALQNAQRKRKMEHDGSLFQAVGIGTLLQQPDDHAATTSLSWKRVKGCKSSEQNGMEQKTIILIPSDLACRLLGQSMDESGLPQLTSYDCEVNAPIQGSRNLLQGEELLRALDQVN

Compound: CCNC(=O)NC(=O)C(C#N)=NOC
- outcome [1]: inactive
- outcome [2]: inactive
- outcome [3]: inactive
- outcome (CYP3A5 (gene 1577)): inactive
- outcome [4]: inactive
- outcome [5]: inactive
- outcome [6]: inactive
- outcome [7]: inactive
- outcome [8]: inactive
- AC50 [9]: 50 µM (active)
- outcome (HGF (gene 3082)): inactive
- outcome [10]: inactive
- outcome [11]: inactive
- outcome [12]: inactive

Compound: COCC(=O)N(c1c(C)cccc1C)C(C)C(=O)OC (configuration not stated)
- outcome [13]: inactive
- outcome [1]: inactive
- outcome [2]: inactive
- outcome [3]: inactive
- outcome (CYP3A5 (gene 1577)): inactive
- AC50 [4]: 31.7 µM (active)
- outcome [14]: inactive
- outcome [5]: inactive
- outcome [15]: inactive
- outcome [16]: inactive
- outcome [17]: inactive
- outcome [7]: inactive
- outcome [8]: inactive
- outcome [9]: inactive
- outcome (HGF (gene 3082)): inactive
- outcome [10]: inactive
- outcome [11]: inactive
- outcome [12]: inactive

Compound: COC(=O)NC(=S)Nc1ccccc1NC(=S)NC(=O)OC
- outcome [13]: inactive
- outcome [1]: inactive
- outcome [2]: inactive
- AC50 [3]: 4.46 µM (active)
- outcome (CYP3A5 (gene 1577)): inactive
- outcome [4]: inactive
- outcome [14]: inactive
- outcome [5]: inactive
- outcome [6]: inactive
- outcome [16]: inactive
- outcome [7]: inactive
- outcome [8]: inactive
- outcome [9]: inactive
- outcome (HGF (gene 3082)): inactive
- AC50 [10]: 29.9 µM (active)
- outcome [11]: inactive
- outcome [12]: inactive

Compound: CCC(C)n1c(=O)[nH]c(C)c(Br)c1=O (configuration not stated)
- outcome [13]: inactive
- outcome [1]: inactive
- outcome [2]: inactive
- outcome [3]: inactive
- AC50 (CYP3A5 (gene 1577)): 20.4 µM (active)
- AC50 [4]: 24.6 µM (active)
- AC50 [14]: 23.7 µM (active)
- AC50 [5]: 50 µM (active)
- outcome [15]: inactive
- AC50 [6]: 30.4 µM (active)
- outcome [17]: inactive
- outcome [7]: inactive
- outcome [8]: inactive
- AC50 [9]: 29.2 µM (active)
- outcome (HGF (gene 3082)): inactive
- AC50 [10]: 8.53 µM (active)
- outcome [11]: inactive
- AC50 [12]: 18.1 µM (active)

Compound: N#Cc1c[nH]cc1-c1cccc2c1OC(F)(F)O2
- outcome [13]: inactive
- AC50 [1]: 50 µM (active)
- outcome [2]: inactive
- outcome [3]: inactive
- outcome (CYP3A5 (gene 1577)): inactive
- AC50 [4]: 50 µM (active)
- AC50 [14]: 69.9 µM (active)
- AC50 [5]: 85.6 µM (active)
- outcome [15]: inactive
- outcome [6]: inactive
- outcome [7]: inactive
- AC50 [8]: 83.4 µM (active)
- AC50 [9]: 79.3 µM (active)
- outcome (HGF (gene 3082)): inactive
- outcome [10]: inactive
- outcome [11]: inactive
- AC50 [12]: 69 µM (active)

Compound: CS(=O)(=O)c1cc(C(F)(F)F)ccc1C(=O)c1cnoc1C1CC1
- outcome [13]: inactive
- outcome [1]: inactive
- outcome [2]: inactive
- outcome [3]: inactive
- outcome (CYP3A5 (gene 1577)): inactive
- outcome [4]: inactive
- outcome [14]: inactive
- outcome [5]: inactive
- outcome [6]: inactive
- outcome [17]: inactive
- outcome [7]: inactive
- outcome [8]: inactive
- outcome [9]: inactive
- outcome (HGF (gene 3082)): inactive
- outcome [10]: inactive
- outcome [11]: inactive
- outcome [12]: inactive

Compound: COc1cc(Cl)c(OC)cc1Cl
- outcome [13]: inactive
- outcome [1]: inactive
- outcome [2]: inactive
- AC50 [3]: 8.31 µM (active)
- outcome (CYP3A5 (gene 1577)): inactive
- outcome [4]: inactive
- outcome [14]: inactive
- outcome [5]: inactive
- outcome [6]: inactive
- outcome [17]: inactive
- outcome [7]: inactive
- outcome [9]: inactive
- outcome (HGF (gene 3082)): inactive
- outcome [10]: inactive
- outcome [11]: inactive
- outcome [12]: inactive
